Results on eight compounds are retold here after PubChem BioAssay (NCATS).

Test [1] deals with Transient receptor potential cation channel subfamily V member 1 (Homo sapiens) (UniProt Q8NER1). In words: HTS Assay for Compounds that Act as Enhancers of the Vanilloid Receptor 1 (AID 488979). Note: 0% is about no effect. The essentials:
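TRPV1-expressing cells loaded with Fluo-8 calcium dye; compounds added and calcium influx read kinetically for 3 min (agonist phase), then capsaicin at EC20 added and read 2 min more for enhancement. Fluorescence ex 480/em 520 nm.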

Test [2] has as its target Thyrotropin receptor (Homo sapiens) (UniProt P16473). In words: qHTS Assay for Antagonists of the Thyroid Stimulating Hormone Receptor (AID 488980). Note: series mostly up to about 58 µM; 0% is about no effect. The essentials:
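Inhibition of TSH-stimulated cAMP accumulation was quantified by homogeneous time-resolved FRET in TSHR-transfected HEK293 cells. Agonist: TSH, 4 nM final (EC80).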

Test [3] deals with D(1A) dopamine receptor (Homo sapiens) (UniProt P21728). Nature of the test: HTS Assay for Allosteric Agonists of the Human D1 Dopamine Receptor: Primary Screen for Agonists (AID 488981). Note: 0% is about no effect. The essentials: (§1)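 Tetracycline-induced HEK293 T-REx cells force-coupled to calcium signalling were incubated overnight at 30 C and dye-loaded at room temperature. Calcium flux over 180 s after compound addition flagged agonists; a further 180 s read after EC20 dopamine flagged potentiators.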

Test [4] shares this target. In words: HTS Assay for Allosteric Agonists of the Human D1 Dopamine Receptor: Primary Screen for Potentiators (AID 488982). Note: 0% is about no effect. The essentials:
as §1

The target is the same in test [5]. In words: HTS Assay for Allosteric Agonists of the Human D1 Dopamine Receptor: Primary Screen for Antagonists (AID 488983).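 Note: calcium flux response to an EC80 dopamine challenge measured with no-wash dye; % is set by controls: 0 for no effect and ±100 for the full control effect; nearly all actives have a fitted effect of over 65% in size.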 In a few lines:
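Cells are induced with tetracycline and incubated overnight at 30 C, then loaded with calcium dye for 30 to 90 minutes at room temperature. Compound addition is followed by a 180 s read, then an EC80 dopamine addition and another 180 s read.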

The target of test [6] is Thyrotropin-releasing hormone receptor (Homo sapiens) (UniProt P34981). In words: qHTS for Small Molecule Agonists and Allosteric Enhancers of Human TRH Receptor: Validation Screen for Agonists (AID 493127;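 active = calcium activation more than 3 SD above the typical response in the agonist read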;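 note: intracellular calcium rise by fluo-8 fluorescence before TRH EC20 addition; 0% is about no effect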). The note with it: TRH receptor agonist cell assay; at 2 µM; stronger effect = higher value. The essentials:
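Cells 2000/well, 10% FCS, 18 h 33.5C/5% CO2 → fluo-8 Ca dye, RT 30 min–1.5 h → FDSS baseline 10 × 1 s → compound added → 230 cycles (1 s/cycle) agonist mode. TRH controls.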
Background: Quantitative high-throughput screening tests each substance at several concentrations.

Test [7] can be described thus: Nrf2 qHTS screen for inhibitors: Validation (AID 493153; active = well fitted inhibition curve with a large enough effect in the main read-out, with a control signal flat, not every such curve was filed as active). The note with it: Potency: luciferase luminescence; viability change: measured here: cytotoxicity max response. The essentials:
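Luminescence from an ARE-firefly luciferase reporter in A549 cells gives Nrf2 inhibition; an earlier CellTiter-Fluor fluorescent read flags cytotoxicity. Cells in 5% FBS OPTI-MEM received compound dilution series for 18-24 h at 37°C.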

Test [8] is described as follows: qHTS for Inhibitors of Cell Surface uPA Generation: Validation Assay (AID 493164). Note: 0% is about no effect. In a few lines: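 RAW 264.7 cells (4000/well) were plated overnight, then exposed for 18 h at 37 C, 5% CO2 to compounds in a 7-point 1:5 titration (2.45 nM–38.3 uM final). Intracellular ATP was read by ATP-Lite luminescence.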
The nature of test [9]: Validation screen for small molecules that induce DNA re-replication in SW480 colon adenocarcinoma cells (AID 504364). Note: 0% is about no effect. The essentials:
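250 cells/well; compound pinned in; 48 hr, 37 C, 5% CO2; Hoechst added, 40 min; nuclear fluorescence imaged, 405 ex / 500-530 em; re-replication scored as increase in high-intensity nuclei.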

Test [10] concerns the target Peptidyl-prolyl cis-trans isomerase NIMA-interacting 1 (Homo sapiens) (UniProt Q13526). In words: qHTS Validation Assay to Find Inhibitors of Pin1 (AID 504536; active = well fitted inhibition curve with a large enough effect in the polarisation, with a control signal flat, not every such curve was filed as active; the % refers to the polarisation;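 note: 0% = full Pin1 enzyme wells and -100% = no-enzyme wells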). The essentials: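 Fluorescence polarization competition: compounds (titration) displace HiFluor-488-labeled Pin1-1b peptide from Pin1 (0.3 uM final) in pH 7.5 HEPES buffer with DTT, 10 min at room temperature; %Activity normalized to no-enzyme wells, curves fitted.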

For test [11], the target named is Phosphoglycerate kinase, glycosomal (Trypanosoma brucei brucei) (UniProt P07378). In words: qHTS Validation Assay to Find Inhibitors of Phosphoglycerate Kinase (AID 504547).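 Note: control wells lack PGK and mark full inhibition.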 The essentials:
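Substrate/PGK mix plus compound; reaction started with GAPDH (100nM final) to form 1,3-BPG; 60 min RT; Kinase-Glo Plus 10 min; luminescence. TEA 100mM pH 7.6, MgCl2 5mM, Tween-20 0.01%.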

The target of test [12] is phosphoglycerate mutase (Leishmania major) (UniProt Q4Q090). Nature of the test: qHTS Validation Assay to Find Inhibitors of Phosphoglycerate Mutase (AID 504548).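 Note: end-point luminescence from Kinase-GloPlus after the PGAM reaction; series mostly up to about 58 µM; % is set by controls: 0 for no effect and ±100 for the full control effect.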 The note with it: Potency: inhibition qHTS. In a few lines: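 L. major PGAM (1.25nM final) was added to substrate buffer and pinned compound, incubated 45 minutes at room temperature, then Kinase-GloPlus added; luminescence read after 10 minutes. Buffer: 100 mM TEA pH 7.6, 5 mM MgCl2, 0.01% Tween-20.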

Test [13] has as its target Ubiquitin carboxyl-terminal hydrolase 1 (Homo sapiens) (UniProt O94782). Nature of the test: Inhibitors of USP1/UAF1: Pilot qHTS (AID 504865).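 Note: rhodamine fluorescence freed from ubiquitin-rhodamine substrate followed over time; top concentration of the series differs between compounds; % is set by controls: 0 for no effect and ±100 for the full control effect; nearly all actives have a fitted effect of over 35% in size.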 The essentials: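 Enzyme-free wells gave the negative control, while test wells held 1nM USP1/UAF1 preincubated with compound for 15 min at room temperature. Ub-Rho at 150nM final started the reaction, and fluorescence at 480/540 nm was recorded kinetically.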

A short description of test [14]: qHTS for Inhibitors of ATXN expression: Validation of Cytotoxic Assay (AID 588349). Note: % is set by controls: 0 for no effect and ±100 for the full control effect. The essentials:
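Read-out: ATP-based luminescence (CellTiter Glo) reflecting viability of HEK293 cells after 72 hr incubation at 37 degrees C with a concentration series of each compound.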

Test [15] is described as follows: qHTS for Inhibitors of ATXN expression: Validation (AID 588378). Note: series mostly up to about 57 µM; % is set by controls: 0 for no effect and ±100 for the full control effect; nearly all actives have a fitted effect of over 75% in size. In a few lines:
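After a 2 h attachment and 24 h compound incubation, HEK293-ATXN2-FFLuc wells are read for fluorescence at 405 nm excitation/525 nm emission as a viability measure, then for Bright-Glo luminescence reflecting ATXN2 expression.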

The nature of test [16]: Validation screen for small molecules that induce genotoxicity in human embryonic kidney (HEK293T) cells expressing luciferase-tagged ELG1 (AID 493106). Note: 0% is about no effect. In a few lines:
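Luminescence from an ELG1-luciferase fusion serves as the read-out, rising when genetic stress elevates ELG1 protein. HEK293T reporter cells (2,000 per well) received 23 nL compound, incubated 16 hr at 37 °C, then ONE-Glo for 30 min at room temperature.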

The target of test [17] is Galactokinase (Homo sapiens) (UniProt P51570). Nature of the test: qHTS Validation Assay for Inhibitors of Human Galactokinase (GALK) (AID 493189). Note: 0% is about no effect. The essentials:
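Enzyme activity is inferred from ATP consumption: human GALK phosphorylates galactose (100 uM) using 35 uM ATP for 1 h at room temperature, and luciferase-based Kinase-Glo Plus reports unconsumed ATP.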

For test [18], the target named is ATPase family AAA domain-containing protein 5 (Homo sapiens) (UniProt Q96QE3). In words: Validation screen for small molecules that inhibit ELG1-dependent DNA repair in human embryonic kidney (HEK293T) cells expressing luciferase-tagged ELG1 (AID 493107).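 Note: cells co-treated with the DNA-damaging agent 5-fluorouridine alongside compound; series mostly up to about 46 µM; % is set by controls: 0 for no effect and ±100 for the full control effect; inhibitors lower the ELG1-luciferase luminescence signal; nearly all actives have a fitted effect of over 70% in size.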 The essentials:
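Luminescence from ONE-Glo, developed 30 min at room temperature, served as read-out of ELG1-luciferase levels. Beforehand, reporter HEK293T cells received 5-fluorouridine plus test compound for 16 hr at 37 °C.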

Results filed as inconclusive are left out. The source made the active and inactive calls. Unless noted, calls come from the whole dose curve; as a rule, active = well fitted curve in the direction sought with a large enough effect; inconclusive = small, poorly fitted or top-dose-only effect, or another doubt; inactive = no such curve, though single readings can be large; an effect the other way counts as inactive or inconclusive.

Sequence of Ubiquitin carboxyl-terminal hydrolase 1 (Homo sapiens) (O94782 whole entry, looked up): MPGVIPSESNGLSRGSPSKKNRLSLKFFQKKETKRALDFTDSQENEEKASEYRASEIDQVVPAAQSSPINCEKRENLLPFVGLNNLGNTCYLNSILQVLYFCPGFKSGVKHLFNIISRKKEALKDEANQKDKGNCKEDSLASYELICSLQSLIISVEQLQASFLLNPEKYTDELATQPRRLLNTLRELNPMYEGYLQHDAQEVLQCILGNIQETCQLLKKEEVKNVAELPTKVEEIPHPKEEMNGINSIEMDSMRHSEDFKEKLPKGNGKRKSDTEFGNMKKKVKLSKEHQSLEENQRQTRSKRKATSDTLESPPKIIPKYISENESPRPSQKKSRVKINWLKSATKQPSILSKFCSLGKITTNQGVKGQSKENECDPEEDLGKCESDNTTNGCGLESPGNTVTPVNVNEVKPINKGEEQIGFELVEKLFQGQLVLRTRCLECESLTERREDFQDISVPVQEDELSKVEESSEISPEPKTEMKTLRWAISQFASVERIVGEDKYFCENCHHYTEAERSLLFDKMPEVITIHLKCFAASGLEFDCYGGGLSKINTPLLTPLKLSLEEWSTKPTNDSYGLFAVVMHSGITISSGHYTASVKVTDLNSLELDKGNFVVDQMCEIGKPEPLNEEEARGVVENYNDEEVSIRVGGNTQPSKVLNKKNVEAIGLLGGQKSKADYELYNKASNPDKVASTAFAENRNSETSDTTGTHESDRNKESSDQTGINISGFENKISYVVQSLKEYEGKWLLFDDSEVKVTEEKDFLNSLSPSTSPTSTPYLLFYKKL
Sequence of Phosphoglycerate kinase, glycosomal (Trypanosoma brucei brucei) (P07378 whole entry, looked up): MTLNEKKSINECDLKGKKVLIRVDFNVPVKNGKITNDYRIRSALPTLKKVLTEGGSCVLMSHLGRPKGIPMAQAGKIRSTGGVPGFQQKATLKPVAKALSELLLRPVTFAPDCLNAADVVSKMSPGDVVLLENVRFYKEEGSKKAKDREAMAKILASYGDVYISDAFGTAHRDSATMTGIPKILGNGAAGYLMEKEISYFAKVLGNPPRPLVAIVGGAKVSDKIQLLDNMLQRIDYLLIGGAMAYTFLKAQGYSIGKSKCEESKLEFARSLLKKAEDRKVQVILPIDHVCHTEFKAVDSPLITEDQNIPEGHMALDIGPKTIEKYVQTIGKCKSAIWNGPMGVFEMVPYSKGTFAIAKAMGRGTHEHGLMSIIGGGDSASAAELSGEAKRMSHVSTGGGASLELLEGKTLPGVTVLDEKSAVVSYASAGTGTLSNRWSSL
Sequence of D(1A) dopamine receptor (Homo sapiens) (P21728 whole entry, looked up): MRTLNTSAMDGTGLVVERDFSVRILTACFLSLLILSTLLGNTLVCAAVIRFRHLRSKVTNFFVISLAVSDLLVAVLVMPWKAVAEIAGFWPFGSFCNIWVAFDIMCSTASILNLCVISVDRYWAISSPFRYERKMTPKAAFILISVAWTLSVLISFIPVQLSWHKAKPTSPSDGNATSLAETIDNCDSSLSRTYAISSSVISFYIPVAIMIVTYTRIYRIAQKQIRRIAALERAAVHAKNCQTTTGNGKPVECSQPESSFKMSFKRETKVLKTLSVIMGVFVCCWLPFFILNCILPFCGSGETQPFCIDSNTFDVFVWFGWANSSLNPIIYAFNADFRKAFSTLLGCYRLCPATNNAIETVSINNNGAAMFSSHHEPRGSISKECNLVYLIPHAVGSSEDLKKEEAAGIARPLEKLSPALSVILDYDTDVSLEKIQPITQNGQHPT
Sequence of Transient receptor potential cation channel subfamily V member 1 (Homo sapiens) (Q8NER1 whole entry, looked up): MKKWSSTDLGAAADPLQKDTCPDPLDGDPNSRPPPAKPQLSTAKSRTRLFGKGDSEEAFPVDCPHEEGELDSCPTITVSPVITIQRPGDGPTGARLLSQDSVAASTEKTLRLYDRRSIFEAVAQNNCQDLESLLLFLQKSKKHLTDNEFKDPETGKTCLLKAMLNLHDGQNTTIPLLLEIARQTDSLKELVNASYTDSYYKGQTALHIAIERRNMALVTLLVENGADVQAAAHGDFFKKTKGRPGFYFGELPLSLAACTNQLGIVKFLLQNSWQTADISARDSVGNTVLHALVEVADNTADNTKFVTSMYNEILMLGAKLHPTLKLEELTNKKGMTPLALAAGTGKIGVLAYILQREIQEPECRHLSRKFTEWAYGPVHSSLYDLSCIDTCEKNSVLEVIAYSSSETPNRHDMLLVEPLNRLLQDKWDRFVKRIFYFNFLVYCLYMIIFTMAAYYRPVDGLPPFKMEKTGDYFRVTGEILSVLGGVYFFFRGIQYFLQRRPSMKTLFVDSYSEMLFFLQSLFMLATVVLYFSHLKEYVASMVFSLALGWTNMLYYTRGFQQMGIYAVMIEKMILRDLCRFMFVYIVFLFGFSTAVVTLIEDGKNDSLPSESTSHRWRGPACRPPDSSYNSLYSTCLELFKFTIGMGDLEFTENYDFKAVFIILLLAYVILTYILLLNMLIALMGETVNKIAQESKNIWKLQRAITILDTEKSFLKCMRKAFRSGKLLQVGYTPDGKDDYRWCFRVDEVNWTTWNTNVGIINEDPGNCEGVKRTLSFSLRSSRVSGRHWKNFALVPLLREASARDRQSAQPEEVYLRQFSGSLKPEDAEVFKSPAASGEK
Sequence of Thyrotropin-releasing hormone receptor (Homo sapiens) (P34981 whole entry, looked up): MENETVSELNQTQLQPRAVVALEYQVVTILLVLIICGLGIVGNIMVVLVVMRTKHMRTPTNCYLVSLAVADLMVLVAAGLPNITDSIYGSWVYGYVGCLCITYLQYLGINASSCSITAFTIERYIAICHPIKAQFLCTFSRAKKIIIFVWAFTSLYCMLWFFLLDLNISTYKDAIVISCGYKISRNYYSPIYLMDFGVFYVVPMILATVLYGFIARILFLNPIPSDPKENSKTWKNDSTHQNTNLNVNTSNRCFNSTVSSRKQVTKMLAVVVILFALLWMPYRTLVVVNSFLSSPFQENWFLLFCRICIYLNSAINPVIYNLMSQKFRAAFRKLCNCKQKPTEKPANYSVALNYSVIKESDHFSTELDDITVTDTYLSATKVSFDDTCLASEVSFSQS
Sequence of phosphoglycerate mutase (Leishmania major) (Q4Q090 1-553): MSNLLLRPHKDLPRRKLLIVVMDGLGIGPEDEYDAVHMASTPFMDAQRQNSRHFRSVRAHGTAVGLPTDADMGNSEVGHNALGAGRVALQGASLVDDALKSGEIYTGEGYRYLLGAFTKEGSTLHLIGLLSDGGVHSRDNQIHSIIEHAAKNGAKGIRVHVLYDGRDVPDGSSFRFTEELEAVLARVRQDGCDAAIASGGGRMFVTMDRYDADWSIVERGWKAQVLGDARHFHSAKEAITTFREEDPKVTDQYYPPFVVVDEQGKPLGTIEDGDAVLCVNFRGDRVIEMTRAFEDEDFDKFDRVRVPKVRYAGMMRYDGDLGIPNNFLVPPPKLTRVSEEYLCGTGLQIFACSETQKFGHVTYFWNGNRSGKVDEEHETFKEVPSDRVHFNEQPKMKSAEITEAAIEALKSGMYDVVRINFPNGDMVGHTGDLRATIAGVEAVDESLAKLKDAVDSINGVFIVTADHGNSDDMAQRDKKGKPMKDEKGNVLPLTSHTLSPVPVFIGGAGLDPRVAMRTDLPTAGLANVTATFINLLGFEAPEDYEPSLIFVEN
Sequence of Peptidyl-prolyl cis-trans isomerase NIMA-interacting 1 (Homo sapiens) (Q13526 whole entry, looked up): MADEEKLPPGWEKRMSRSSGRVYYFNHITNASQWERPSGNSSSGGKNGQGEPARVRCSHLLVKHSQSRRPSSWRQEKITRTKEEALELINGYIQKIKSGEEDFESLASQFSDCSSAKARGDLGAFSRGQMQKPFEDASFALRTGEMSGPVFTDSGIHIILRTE
Sequence of Galactokinase (Homo sapiens) (P51570 whole entry, looked up): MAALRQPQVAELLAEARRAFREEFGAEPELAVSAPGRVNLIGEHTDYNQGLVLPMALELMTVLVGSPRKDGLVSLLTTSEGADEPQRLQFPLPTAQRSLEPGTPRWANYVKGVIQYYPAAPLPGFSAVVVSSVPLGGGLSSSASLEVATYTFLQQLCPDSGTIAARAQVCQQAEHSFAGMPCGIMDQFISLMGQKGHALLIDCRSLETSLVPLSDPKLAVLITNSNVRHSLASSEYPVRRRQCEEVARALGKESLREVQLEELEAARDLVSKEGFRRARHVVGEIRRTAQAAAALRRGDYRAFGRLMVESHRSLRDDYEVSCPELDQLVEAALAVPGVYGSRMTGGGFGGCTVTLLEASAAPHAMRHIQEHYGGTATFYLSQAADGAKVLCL
Sequence of Thyrotropin receptor (Homo sapiens) (P16473 whole entry, looked up): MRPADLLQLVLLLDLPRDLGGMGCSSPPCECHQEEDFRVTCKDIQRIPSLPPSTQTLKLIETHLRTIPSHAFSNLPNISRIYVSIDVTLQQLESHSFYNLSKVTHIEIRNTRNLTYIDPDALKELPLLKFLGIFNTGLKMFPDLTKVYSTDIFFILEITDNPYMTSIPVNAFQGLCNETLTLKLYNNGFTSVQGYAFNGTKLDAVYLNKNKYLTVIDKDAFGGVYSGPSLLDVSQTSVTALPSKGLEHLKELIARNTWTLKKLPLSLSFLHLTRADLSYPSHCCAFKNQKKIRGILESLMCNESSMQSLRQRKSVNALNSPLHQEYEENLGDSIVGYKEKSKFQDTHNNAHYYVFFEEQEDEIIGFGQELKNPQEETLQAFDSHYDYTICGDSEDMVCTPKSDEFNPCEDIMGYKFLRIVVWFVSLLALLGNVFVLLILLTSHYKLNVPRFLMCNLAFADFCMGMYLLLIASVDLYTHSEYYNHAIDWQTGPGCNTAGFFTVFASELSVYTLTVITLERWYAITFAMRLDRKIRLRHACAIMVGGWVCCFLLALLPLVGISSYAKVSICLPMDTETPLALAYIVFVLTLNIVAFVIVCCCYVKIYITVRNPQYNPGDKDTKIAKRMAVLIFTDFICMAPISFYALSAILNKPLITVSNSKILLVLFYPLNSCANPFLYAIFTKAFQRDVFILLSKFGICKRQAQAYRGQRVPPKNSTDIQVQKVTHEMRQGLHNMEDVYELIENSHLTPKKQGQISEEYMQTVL

For the compound `N[C@@H](Cc1ccc(F)cc1)C(=O)O`, the result in [1], in test [2] and in test [8] was inactive. For the same compound, the Potency entry in [3], in test [4], in [5], in [7], in test [9] and in test [10] was “inactive” throughout. Also, the Potency entry in test [11], in test [12], in [13], in test [14] and in test [15] was “inactive” in each case. Besides, the activation in test [6] is 0.125% (inactive). The viability change in test [7] is -9.16%.
With `COc1ccccc1N1CCN(CCN(C(=O)c2ccc(F)cc2)c2ccccn2)CC1`, the result in test [1], in test [2] and in test [8] was inactive. In addition, the Potency entry in test [3], in test [4], in [16], in test [17], in [9] and in [10] was “inactive” in each case. Further, the Potency result in test [11], in test [12], in test [13], in test [14] and in test [15] was “inactive” throughout. Moreover, the activation in test [6] is 0.312% (inactive).
Take `COc1cc([C@@H]2c3cc4c(cc3[C@H](O)C3COC(=O)[C@@H]32)OCO4)cc(OC)c1OC` (some centres not stated): the outcome in test [1], in test [2] and in [8] was inactive. The Potency result in [3], in test [4], in [5], in [18], in [17] and in test [10] was “inactive” throughout. In addition, the Potency result in test [11], in test [12] and in test [15] was “inactive” in each case. Moreover, the activation in test [6] was 0.5% (inactive).
Consider `COC(=O)C(N)Cc1ccc(Cl)cc1` (configuration not stated), for which the outcome in [1], in test [2] and in [8] was inactive. The Potency result in test [3], in test [4], in [5], in test [7], in test [17] and in [10] was “inactive” in each case. In addition, the Potency result in test [11], in test [12], in test [13], in test [14] and in test [15] was “inactive” each time. In addition, the activation in [6] is -2.56% (inactive). Further, in test [7], the viability change was determined as 9.57%.
As to `NCCCCN`, the result in [1], in test [2] and in [8] was inactive. In addition, the Potency result in test [3], in [4], in test [5], in test [18], in [7] and in test [9] was “inactive” each time. For the same compound, the Potency entry in test [10], in test [11], in test [13], in test [14] and in test [15] was “inactive” each time. The activation in test [6] was 1.31% (inactive). Further, the viability change in test [7] was -1.47%.
Consider `N[C@H](C(=O)O)c1cc(O)cc(O)c1`, for which the outcome in test [1], in test [2] and in [8] was inactive. The Potency entry in test [3], in [4], in test [16], in test [18], in test [7] and in test [17] was “inactive” in each case. The Potency result in test [11], in test [12], in [13], in [14] and in test [15] was “inactive” throughout. Also, the activation in test [6] is 0.0625% (inactive). The viability change in [7] was determined as 13.1%.
Regarding `N#C/C(=C\c1ccc(O)c(O)c1)C(=O)NCCc1ccccc1`, the result in [1], in test [2] and in test [8] was inactive. In addition, the Potency entry in [3], in [4], in test [5], in [18], in test [7] and in test [17] was “inactive” throughout. Moreover, the Potency result in test [11], in [12], in [13] and in [15] was “inactive” throughout. Besides, the activation in [6] was 0.438% (inactive). Besides, the viability change in [7] is -10.3%.
Consider `O=c1[nH]c(=O)c2nc3ccccc3nc2[nH]1`, for which the outcome in test [1], in [2] and in test [8] was inactive. The Potency entry in test [3], in test [4], in [5], in test [7], in test [17] and in test [9] was “inactive” in each case. Besides, the Potency entry in test [11], in test [12], in test [14] and in [15] was “inactive” throughout. Besides, in [6], the activation was 3.81% (inactive). Moreover, the viability change in test [7] is -5.91%.
